Test results as given in PubChem BioAssay AID1159580 (chemical genetic matrix, 2015).
Hit rate of the full screen: of about 5,500 compounds, about 2,000 (36%) were called active. Not shown: some 18% with an inconclusive outcome. The list shows a part of the results. Values without a mark were called inactive. No stated cut-off is given here; in the data, active means normalized growth mostly below about 0.91 (no sharp cut-off); inconclusive means no clear call, values can overlap the other calls; inactive means mostly above about 0.92.

Test: chemical genetic growth profiling, strain panel (AID 1159580);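 further: tested at 20 µM; growth read once vehicle control cultures reached saturation at 30 °C; 1 = growth at the plate median or of vehicle wells; lower values mean less growth of the strain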
Conditions: growth OD
[1] = S. cerevisiae deletion strains, locus YDR150W, strain NUM1, active compounds read low
[2] = S. cerevisiae deletion strains, locus YPL055C, strain LGE1, active compounds read low
[3] = S. cerevisiae deletion strains, locus YDL101C, strain DUN1, active compounds read low
[4] = S. cerevisiae deletion strains, locus YHR030C, strain SLT2, active compounds read low

## CC(=O)Oc1cc(C(C)C)c(OCCN(C)C)cc1C
S. cerevisiae deletion strains, locus YAL040C, strain CLN3, active compounds read low
  normalized growth: 1.01
S. cerevisiae deletion strains, locus YCL061C, strain MRC1 (second series), active compounds read low
  normalized growth: 1.01
[1]
  normalized growth: 1
S. cerevisiae deletion strains, locus YDR363W, strain ESC2, active compounds read low
  normalized growth: 1.01
S. cerevisiae deletion strains, locus YER002W, strain NOP16, active compounds read low
  normalized growth: 1.03
S. cerevisiae deletion strains, locus YNL175C, strain NOP13, active compounds read low
  normalized growth: 1.01
S. cerevisiae deletion strains, locus YNL197C, strain WHI3, active compounds read low
  normalized growth: 1.01
S. cerevisiae deletion strains, locus YNL224C, strain SQS1, active compounds read low
  normalized growth: 1
S. cerevisiae deletion strains, locus YOR083W, strain WHI5 (second series), active compounds read low
  normalized growth: 1.01
[2]
  normalized growth: 1.01

## CCn1nc(C)cc1-c1nnc(Sc2ncc([N+](=O)[O-])s2)n1C
S. cerevisiae deletion strains, locus YAR019C, strain CDC15, active compounds read low
  normalized growth: 0.964
S. cerevisiae deletion strains, locus YBL105C, strain PKC1, active compounds read low
  normalized growth: 0.968
S. cerevisiae deletion strains, locus YBR135W, strain CKS1, active compounds read low
  normalized growth: 0.967
S. cerevisiae deletion strains, locus YBR136W, strain MEC1, active compounds read low
  normalized growth: 0.962
S. cerevisiae deletion strains, locus YBR160W, strain CDC28, active compounds read low
  normalized growth: 0.956
S. cerevisiae deletion strains, locus YDL017W, strain CDC7, active compounds read low
  normalized growth: 0.974
S. cerevisiae deletion strains, locus YDL028C, strain MPS1, active compounds read low
  normalized growth: 0.961
[3]
  normalized growth: 0.983
S. cerevisiae deletion strains, locus YDL108W, strain KIN28, active compounds read low
  normalized growth: 0.945
S. cerevisiae deletion strains, locus YDL132W, strain cdc53, active compounds read low
  normalized growth: 0.966
S. cerevisiae deletion strains, locus YDL214C, strain PRR2, active compounds read low
  normalized growth: 0.981
S. cerevisiae deletion strains, locus YDR052C, strain DBF4, active compounds read low
  normalized growth: 0.988
S. cerevisiae deletion strains, locus YDR054C, strain cdc34, active compounds read low
  normalized growth: 0.975
S. cerevisiae deletion strains, locus YDR226W, strain ADK1, active compounds read low
  normalized growth: 0.959
S. cerevisiae deletion strains, locus YDR477W, strain SNF1, active compounds read low
  normalized growth: 0.95
S. cerevisiae deletion strains, locus YER123W, strain YCK3, active compounds read low
  normalized growth: 0.93
S. cerevisiae deletion strains, locus YER133W, strain GLC7, active compounds read low
  normalized growth: 0.995
S. cerevisiae deletion strains, locus YFL009W, strain cdc4, active compounds read low
  normalized growth: 0.958
S. cerevisiae deletion strains, locus YFL029C, strain CAK1, active compounds read low
  normalized growth: 0.954
S. cerevisiae deletion strains, locus YFR003C, strain YPI1, active compounds read low
  normalized growth: 0.971
S. cerevisiae deletion strains, locus YFR019W, strain FAB1, active compounds read low
  normalized growth: 0.974
S. cerevisiae deletion strains, locus YFR028C, strain CDC14, active compounds read low
  normalized growth: 0.968
S. cerevisiae deletion strains, locus YGR040W, strain KSS1, active compounds read low
  normalized growth: 0.954
S. cerevisiae deletion strains, locus YGR052W, strain FMP48, active compounds read low
  normalized growth: 1.02
S. cerevisiae deletion strains, locus YGR092W, strain DBF2, active compounds read low
  normalized growth: 0.92
[4]
  normalized growth: 1.03
S. cerevisiae deletion strains, locus YHR079C, strain IRE1, active compounds read low
  normalized growth: 0.963
S. cerevisiae deletion strains, locus YHR082C, strain KSP1, active compounds read low
  normalized growth: 1.01
S. cerevisiae deletion strains, locus YHR205W, strain SCH9, active compounds read low
  normalized growth: 0.956
S. cerevisiae deletion strains, locus YIL147C, strain SLN1, active compounds read low
  normalized growth: 0.967
S. cerevisiae deletion strains, locus YJL095W, strain BCK1, active compounds read low
  normalized growth: 0.933
S. cerevisiae deletion strains, locus YJL128C, strain PBS2, active compounds read low
  normalized growth: 0.94
S. cerevisiae deletion strains, locus YJL157C, strain FAR1, active compounds read low
  normalized growth: 0.957
S. cerevisiae deletion strains, locus YJR016C, strain ILV3, active compounds read low
  normalized growth: 0.967
S. cerevisiae deletion strains, locus YJR066W, strain TOR1 (second series), active compounds read low
  normalized growth: 0.971
S. cerevisiae deletion strains, locus YJR066W, strain TOR1, active compounds read low
  normalized growth: 0.921
S. cerevisiae deletion strains, locus YKL048C, strain ELM1, active compounds read low
  normalized growth: 0.99
S. cerevisiae deletion strains, locus YKL067W, strain YNK1, active compounds read low
  normalized growth: 1
S. cerevisiae deletion strains, locus YKL101W, strain HSL1, active compounds read low
  normalized growth: 0.985
S. cerevisiae deletion strains, locus YKL193C, strain SDS22, active compounds read low
  normalized growth: 0.962
S. cerevisiae deletion strains, locus YKL203C, strain TOR2, active compounds read low
  normalized growth: 1.07
S. cerevisiae deletion strains, locus YLR113W, strain HOG1, active compounds read low
  normalized growth: 0.971
S. cerevisiae deletion strains, locus YLR133W, strain CKI1, active compounds read low
  normalized growth: 0.958
S. cerevisiae deletion strains, locus YLR403W, strain SFP1, active compounds read low
  normalized growth: 0.959
S. cerevisiae deletion strains, locus YML070W, strain DAK1, active compounds read low
  normalized growth: 0.959
S. cerevisiae deletion strains, locus YMR001C, strain CDC5, active compounds read low
  normalized growth: 0.961
S. cerevisiae deletion strains, locus YMR205C, strain PFK2 (second series), active compounds read low
  normalized growth: 0.996
S. cerevisiae deletion strains, locus YMR277W, strain FCP1, active compounds read low
  normalized growth: 0.95
S. cerevisiae deletion strains, locus YNL006W, strain LST8, active compounds read low
  normalized growth: 0.967
S. cerevisiae deletion strains, locus YNL020C, strain ARK1, active compounds read low
  normalized growth: 0.968
S. cerevisiae deletion strains, locus YNL161W, strain CBK1, active compounds read low
  normalized growth: 0.975
S. cerevisiae deletion strains, locus YNL183C, strain NPR1, active compounds read low
  normalized growth: 1.04
S. cerevisiae deletion strains, locus YNL207W, strain RIO2, active compounds read low
  normalized growth: 0.985
S. cerevisiae deletion strains, locus YNL222W, strain SSU72, active compounds read low
  normalized growth: 0.951
S. cerevisiae deletion strains, locus YNL307C, strain MCK1 (second series), active compounds read low
  normalized growth: 0.945
S. cerevisiae deletion strains, locus YOL078W, strain AVO1, active compounds read low
  normalized growth: 0.965
S. cerevisiae deletion strains, locus YOL136C, strain PFK27, active compounds read low
  normalized growth: 0.955
S. cerevisiae deletion strains, locus YOR061W, strain CKA2, active compounds read low
  normalized growth: 0.98
S. cerevisiae deletion strains, locus YOR119C, strain RIO1, active compounds read low
  normalized growth: 1.05
S. cerevisiae deletion strains, locus YOR231W, strain MKK1, active compounds read low
  normalized growth: 0.927
S. cerevisiae deletion strains, locus YOR329C, strain SCD5, active compounds read low
  normalized growth: 0.975
S. cerevisiae deletion strains, locus YPL031C, strain PHO85, active compounds read low
  normalized growth: 0.968
S. cerevisiae deletion strains, locus YPL153C, strain RAD53, active compounds read low
  normalized growth: 0.96
S. cerevisiae deletion strains, locus YPL204W, strain HRR25, active compounds read low
  normalized growth: 0.965
S. cerevisiae deletion strains, locus YPL209C, strain IPL1, active compounds read low
  normalized growth: 0.974
S. cerevisiae deletion strains, locus YPL256C, strain CLN2, active compounds read low
  normalized growth: 0.984
S. cerevisiae deletion strains, locus YPR025C, strain CCL1, active compounds read low
  normalized growth: 0.965
S. cerevisiae deletion strains, locus YPR106W, strain ISR1, active compounds read low
  normalized growth: 0.96
S. cerevisiae deletion strains, locus YPR111W, strain DBF20, active compounds read low
  normalized growth: 0.978
S. cerevisiae deletion strains, strain NNK1, active compounds read low
  normalized growth: 0.984
S. cerevisiae deletion strains, strain TSCII, active compounds read low
  normalized growth: 0.963

## CCCCCn1c(Sc2ncc([N+](=O)[O-])s2)n[nH]c1=O
S. cerevisiae deletion strains, locus YAL013W, strain DEP1, active compounds read low
  normalized growth: 0.592 (active)
S. cerevisiae deletion strains, locus YBR229C, strain ROT2, active compounds read low
  normalized growth: 0.463 (active)
S. cerevisiae deletion strains, locus YCL061C, strain MRC1, active compounds read low
  normalized growth: 0.67 (active)
[3]
  normalized growth: 0.559 (active)
S. cerevisiae deletion strains, locus YDL134C, strain PPH21, active compounds read low
  normalized growth: 0.099 (active)
[1]
  normalized growth: 0.615 (active)
S. cerevisiae deletion strains, locus YEL061C, strain CIN8, active compounds read low
  normalized growth: 0.0768 (active)
S. cerevisiae deletion strains, locus YGR078C, strain PAC10, active compounds read low
  normalized growth: 0.499 (active)
[4]
  normalized growth: 0.0794 (active)
S. cerevisiae deletion strains, locus YHR087W, strain rtc3, active compounds read low
  normalized growth: 0.53 (active)
S. cerevisiae deletion strains, locus YJL187C, strain SWE1, active compounds read low
  normalized growth: 0.493 (active)
S. cerevisiae deletion strains, locus YJR043C, strain POL32, active compounds read low
  normalized growth: 0.695 (active)
S. cerevisiae deletion strains, locus YJR075W, strain HOC1, active compounds read low
  normalized growth: 0.471 (active)
S. cerevisiae deletion strains, locus YKL190W, strain CNB1, active compounds read low
  normalized growth: 0.0782 (active)
S. cerevisiae deletion strains, locus YLR039C, strain RIC1, active compounds read low
  normalized growth: 0.134 (active)
S. cerevisiae deletion strains, locus YLR058C, strain SHM2 (second series), active compounds read low
  normalized growth: 0.675 (active)
S. cerevisiae deletion strains, locus YLR085C, strain ARP6, active compounds read low
  normalized growth: 0.0989 (active)
S. cerevisiae deletion strains, locus YLR262C, strain YPT6, active compounds read low
  normalized growth: 0.123 (active)
S. cerevisiae deletion strains, locus YML094W, strain GIM5, active compounds read low
  normalized growth: 0.22 (active)
S. cerevisiae deletion strains, locus YMR219W, strain ESC1, active compounds read low
  normalized growth: 0.624 (active)
S. cerevisiae deletion strains, locus YMR263W, strain SAP30, active compounds read low
  normalized growth: 0.669 (active)
S. cerevisiae deletion strains, locus YNL153C, strain GIM3, active compounds read low
  normalized growth: 0.0882 (active)
S. cerevisiae deletion strains, locus YNL298W, strain CLA4 (second series), active compounds read low
  normalized growth: 0.0804 (active)
S. cerevisiae deletion strains, locus YNL322C, strain KRE1, active compounds read low
  normalized growth: 0.917 (active)
S. cerevisiae deletion strains, locus YNR030W, strain Alg12, active compounds read low
  normalized growth: 0.0933 (active)
[2]
  normalized growth: 0.292 (active)
S. cerevisiae deletion strains, locus YPL241C, strain CIN2, active compounds read low
  normalized growth: 0.1 (active)
S. cerevisiae deletion strains, locus YPR135W, strain CTF4, active compounds read low
  normalized growth: 0.186 (active)
S. cerevisiae strains, strain wild type, active compounds read low
  normalized growth: 0.0897 (active)
